Screening results (PubChem BioAssay)
NPSR antagonist: neuropeptide S receptor (human) antagonism, cAMP | AID 1461 | Q6W5P4 | CHO-NPSR cells, cAMP TR-FRET, antagonist mode | Potency, µM (doses to about 38.3 µM), for the others: at the highest dose activity change, negative = inhibition, actives largely listed as inhibitors | actives 1% (n = 220,000); also: potency is read from the fitted curve at half-maximal effect; nearly all actives have a fitted effect of over 50% in size
Target sequence (Q6W5P4 whole entry, looked up): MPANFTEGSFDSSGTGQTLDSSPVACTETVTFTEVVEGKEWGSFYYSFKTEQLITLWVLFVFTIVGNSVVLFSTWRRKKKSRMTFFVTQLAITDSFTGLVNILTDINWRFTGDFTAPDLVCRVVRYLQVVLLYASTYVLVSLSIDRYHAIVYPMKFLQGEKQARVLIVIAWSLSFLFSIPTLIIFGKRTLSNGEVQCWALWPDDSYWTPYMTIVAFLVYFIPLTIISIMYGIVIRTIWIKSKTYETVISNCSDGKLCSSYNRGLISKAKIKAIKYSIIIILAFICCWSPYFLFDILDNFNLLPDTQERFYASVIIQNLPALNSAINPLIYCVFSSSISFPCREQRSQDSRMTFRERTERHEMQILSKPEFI
FBPA coupling cs: counter-screen for Giardia aldolase inhibitors: coupling enzyme system; AID 2472; coupling enzyme system counterscreen, AmpLite Red fluorescence; activity change, negative = inhibition, % at 58.2 µM, hits read low; actives 0.67% (n = 290,000); in the data active = activity change below about -30%
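Activity here indicates interference with the coupling reaction, not aldolase inhibition. Compounds at 57.5 uM final met coupling enzymes for 10 min at RT; substrate and AmpLite Red detection followed, with a 525/598 nm fluorescence read after 20 min.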
ALDH1A1 block: ALDH1A1 (human) enzyme inhibition | P00352 | Purified ALDH1A1, NADH fluorescence, propionaldehyde substrate | Potency, µM (highest dose often 75.3 µM), for the others: at the top dose activity, negative = inhibition, usual class: inhibitors | actives 7.3% (n = 220,000) | AID 1030; active = well fitted inhibition curve with a large enough effect, not every such curve was filed as active; inconclusive = small, poorly fitted or top-dose-only effect, or another doubt; inactive = no such curve, though single readings can be large or run the other way;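 also: potency is read from the fitted curve at half-maximal effect; plate controls were no enzyme wells and a reference inhibitor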
Sfp PPTase inh: inhibitors of Bacillus subtilis Sfp phosphopantetheinyl transferase; Potency, µM, for inactives: largest response in the series, negative = inhibition, actives largely listed as inhibitors; Biochemical Sfp PPTase activity, qHTS; Q9F4F7; actives 3.5% (n = 310,000);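 also: the enzyme is Sfp with the accession as filed and its product quenches rhodamine fluorescence; potency is read from the fitted curve at half-maximal effect; 0% = enzyme reaction without inhibitor and -100% = no enzyme wells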
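With Hepes-Na pH 7.6 buffer containing 10 mM MgCl2, Sfp (15 nM) modified BHQ-2-YbbR (12.5 uM) using rhodamine-CoA (5 uM). Two reads 30 minutes apart at 525/598 nm yielded each well's rate.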
GoLoco inh red: RGS12 GoLoco-Gai1 interaction inhibition. Gai1:RGS12 GoLoco peptide FP, rhodamine, 10 min. actives 0.44% (n = 230,000). P63096. Potency, µM (highest dose often 61.6 µM), inactives show at the highest dose activity, negative = inhibition, hits mostly inhibitors; active = well fitted inhibition curve with a large enough effect, not every such curve was filed as active; inactive = no such curve, though single readings can be large or run the other way; also: potency is read from the fitted curve at half-maximal effect; nearly all actives have a fitted effect of over 30% in size
Target sequence (P63096 whole entry, looked up): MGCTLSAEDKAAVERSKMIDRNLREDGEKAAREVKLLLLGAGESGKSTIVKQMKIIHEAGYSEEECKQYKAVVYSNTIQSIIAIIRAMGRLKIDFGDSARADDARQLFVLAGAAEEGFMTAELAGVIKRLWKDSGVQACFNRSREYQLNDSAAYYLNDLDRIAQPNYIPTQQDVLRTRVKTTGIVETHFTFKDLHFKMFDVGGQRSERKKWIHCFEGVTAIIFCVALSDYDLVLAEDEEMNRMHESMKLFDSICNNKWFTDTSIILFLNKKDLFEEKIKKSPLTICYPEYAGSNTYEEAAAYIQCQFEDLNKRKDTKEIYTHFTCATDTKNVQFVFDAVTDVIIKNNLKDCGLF
KDM4E inh: blocks human JMJD2E demethylase activity; B2RXH2; Potency, µM (series often up to 57.1 µM), for inactives: at the highest dose activity change, negative = inhibition, usual class: inhibitors; actives 1.6% (n = 230,000); JMJD2E catalytic domain, FDH-coupled NADH fluorescence (FDH is formaldehyde dehydrogenase); AID 2147; active = well fitted inhibition curve with a large enough effect, not every such curve was filed as active; inconclusive = small, poorly fitted or top-dose-only effect, or another doubt; inactive = no such curve, though single readings can be large or run the other way;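 also: potency is read from the fitted curve at half-maximal effect; 0% = wells with enzyme and -100% = buffer wells without enzyme; nearly all actives have a fitted effect of over 50% in size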
An asterisk follows results filed as active; ? = inconclusive; · = not tested or not shown; [ ] = remark or other dose. Only some compounds are listed: those with a hit (about 8.5% of all), similar ones and a draw of the others. Unless noted, calls follow the shape of the dose curve; as a rule, active = well fitted curve in the direction sought with a large enough effect; inconclusive = small, poorly fitted or top-dose-only effect, or another doubt; inactive = no such curve, though single readings can be large; an effect the other way counts as inactive or inconclusive. Unless noted, % is scaled to controls: 0 for no effect and ±100 for the full control effect.

SMILES	NPSR antagonist	FBPA coupling cs	ALDH1A1 block	Sfp PPTase inh	GoLoco inh red	KDM4E inh
CCOC(=O)c1cnc(SCC(=O)Nc2cc(OC)ccc2OC)nc1N	-17%[46.1 µM]	-2	?	-1%	2%	-30%
Nc1nc2cc(S(=O)(=O)NC3=NCCCCC3)ccc2s1	16%	3	·	?	0%	-12%
COc1ccc(NS(=O)(=O)c2ccc3c(c2)[C@H]2C=CC[C@H]2[C@@H](c2ccc(C(=O)O)cc2)N3)cc1	·	2	·	-28%	·	·
CCOC(=O)c1c(NC(=O)C(=O)N/N=C/c2ccccc2OC)sc2c1CCCCC2	-20%[46.1 µM]	4	?	-8%	0%	-1%
COc1cc(-c2c(C#N)c(N)nc3[nH]c(=S)[nH]c(=O)c23)ccc1O	·	2	·	-17%	·	·
O=C(Nc1ccc(NC(=O)c2ccco2)cc1)c1cnccn1	-18%[46.1 µM]	3	25µM*	4%	-3%	-1%
COc1cccc(C(C(=O)NC(C)(C)C)N(C(=O)CCC(=O)Nc2cc(C)on2)c2ccc3c(c2)OCCO3)c1OC (stereo unspecified)	·	0	·	22%	·	·
O=C(/C=C/c1ccco1)NC(=S)Nc1nc(-c2ccc(Cl)cc2)cs1	3.2µM*	1	-3%	-10%	·	0%
CCN1C(=O)c2cccc3c(S(=O)(=O)NCCc4c[nH]c5ccccc45)ccc1c23	-16%[46.1 µM]	-1	14µM*	4%	0%	4%
Cc1ccc2c(c1)S/C(=C\c1cccc[n+]1C)N2CCO	·	-1	·	?	·	·
O=C(Nc1ccccc1)c1ccc(-c2ccc([N+](=O)[O-])cc2)o1	·	-1	·	50µM*	·	·
Cc1cc(NC(=O)/C=C/c2ccco2)ccc1NC(=O)c1ccccc1	24%	2	8%	13µM*	170%	-4%
Cc1c(Nc2ncccc2C(=O)O)cccc1C(F)(F)F	·	-3	-1%	10%	0%	-1%
CC(C)C[C@@H](CC(=O)N[C@@H](CCC(=O)O)CC(=O)O)NC(=O)[C@@H]1CNCC[C@H]1NC(=O)C[C@H](CCCN)NC(=O)C[C@H](CO)NC(=O)[C@@H]1CCCC[C@H]1N	·	3	-2%	-2%	16%	3%
COc1ccc2oc(C(=O)Nc3ccc(S(=O)(=O)N(C)C4CCN(C)CC4)cc3)c(C)c2c1	·	·	·	-8%	·	·
S=C(NCc1ccccc1)N1CCn2cccc2C1c1cccnc1 (stereo unspecified)	-25%	0	3.5µM*	7%	0%	-3%
O=C(CCl)Nc1ccccc1Sc1ccc(Cl)cc1	?	-24	4µM*	-10%	-10%	-3%
O=C(CSc1ccc2nnc(-c3ccc(Cl)cc3)n2n1)N1CCCc2ccccc21	?	-3	-8%	-6%	-28%	-6%
Cc1c(CCOC(=O)C23CC4CC(CC(C4)C2)C3)sc[n+]1CC#N	8%	3	13µM*	7%	8%	-10%
CCOc1cc(N2CCOCC2)c(OCC)cc1NC(=O)C(C)C	3%	-3	·	-3%	-7%	10%
COC(=O)Cc1ccc(O)c(N)c1	9%	2	28µM*	-8%	10%	5%
Cc1onc(-c2ccccc2Cl)c1C(=O)NC(=S)Nc1ccc(C(C)C)cc1	51%	2	20µM*	7%	11%	?
CCOc1ccc(N(CC(=O)Nc2ccc(OC)cc2)S(C)(=O)=O)cc1	10%[46.1 µM]	1	18µM*	13%	0%	5%
CCOc1ccccc1NC=C1C(=O)OC2(CCCCC2)OC1=O	?	0	0.71µM*	-4%	1%	4%
Cc1cc2cc(CNC(=O)c3ccc(S(=O)(=O)N4CCOCC4)cc3)ccc2n1C	11%[46.1 µM]	-6	25µM*	-17%	-102%	-23%
SMILES	NPSR antagonist	FBPA coupling cs	ALDH1A1 block	Sfp PPTase inh	GoLoco inh red	KDM4E inh
Cc1ccc(-n2ncc3c2CC(C)(C)CC3NC(=O)CCN2CCCO2)cc1 (stereo unspecified)	·	·	·	14%	·	·
CCOc1ccc(NC(=O)CN2CC(c3ccccc3)CC2=O)cc1 (stereo unspecified)	-10%[46.1 µM]	2	4%	7%	-5%	-1%
CCOC(=O)c1c(C)n(-c2ccc(C)cc2)c2ccc(OCC(O)CN3CCN(C)CC3)cc12 (stereo unspecified)	-11%	0	-3%	40µM*	13%	?
O=c1[nH]cnc2nc(-c3ccccc3)c(-c3ccccc3)nc12	-11%[46.1 µM]	-5	?	-1%	8%	3.2µM*
COc1ccc(OC)c(NC(=O)CSc2nnc(CNC(=O)c3ccco3)o2)c1	3%[46.1 µM]	-3	10µM*	-10%	3%	-5%
CCOc1ccccc1NC(=S)N1CCC(NC(=O)C(C)(C)C)CC1	10%	2	-8%	19%	6%	3%
CSc1nc(Nc2ccc(Cl)cc2)c(C#N)c(=O)[nH]1	·	6	·	21%	·	·
CC(=O)OCCNc1cc(N2CCN(C)CC2)c2noc3c2c1C(=O)c1ccccc1-3	10µM*	-26	-3%	4%	218%	-20%
COc1ccc(CN(C)C(=O)c2ccncc2)c(OC)c1	·	·	·	11%	·	·
O=C1CC(N(O)C2CC(=O)N(Cc3ccccc3)C2=O)C(=O)N1Cc1ccccc1 (stereo unspecified)	-4%[46.1 µM]	-1	7.1µM*	45µM*	-10%	0%
COc1nc(N/N=C/c2cc3c(cc2Br)OCO3)nc(N2CCOCC2)n1	-15%[46.1 µM]	-8	7.9µM*	-1%	·	1%
COc1cccc(C(CNC(=O)C(c2ccccc2)c2ccccc2)N(C)C)c1 (stereo unspecified)	·	-3	·	3%	·	·
CCOC(=O)C(=O)Nc1ccc(OCc2ccccc2)cc1	-16%	3	25µM*	5%	6%	-9%
COc1ccc(S(=O)(=O)NC2CCCCC2)cc1-n1cnnn1	30%	0	1.6µM*	8%	6%	-2%
Cc1cc(-c2ccccc2C(=O)O)on1	-9%[46.1 µM]	0	?	-1%	-9%	?
COC(=O)c1ccccc1NC(=O)CSc1nc(N)cc(N)n1	5%[46.1 µM]	-4	25µM*	5%	9%	-1%
Cc1noc(/C=C/c2ccco2)c1S(=O)(=O)N1CCC(C(=O)N(C)Cc2ccccc2)CC1	?	0	?	45µM*	35%	?
N/C(=N\OC(=O)COc1ccc2ccccc2c1)c1ccncc1	-8%	-5	11%	-24%	14%	-5%
CS(=O)(=O)Nc1ccc(S(=O)(=O)N2CCCCCC2)cc1	·	0	·	-9%	·	·
